From PubChem
HT1080NT lethal – kills 2HG-producing HT-1080-NT fibrosarcoma cells; HT-1080-NT fibrosarcoma viability, CellTiter-Glo ATP luminescence, 48 h; Potency, µM (top dose mostly 46.1 µM), for inactives: at the top dose activity, negative = less viability, most hits filed as cytotoxic; actives 1.6% (n = 360,000); AID 686970;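 also: NT is the 2HG producing partner of a matched IDH1 knockdown line; potency is read from the fitted curve at half-maximal effect; 0% = DMSO-treated cells and -100% = media-only wells without cells; nearly all actives have a fitted effect of over 55% in size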
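HT-1080-NT; 750 cells/well; 5% FBS RPMI; 48 h compound, 37 degrees C; CellTiter-Glo luminescence; curve fitting and curve-class assignment.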
IL1B secr inh – inhibitors of inflammasome signaling (IL-1 beta secretion); activity change, % at 57.5 µM; actives 4.7% (n = 360,000); THP-1 LPS/ATP IL-1B secretion, AlphaLISA, 16 h; hits give low values; in the data active = activity change below about -50%; inconclusive = mostly about -30% to -49%
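Secreted IL-1B measured by AlphaLISA bead assay after 16 h compound exposure of THP-1 cells; compounds (final up to 57.5 uM) added 1 h before LPS (250 ng/mL) and ATP (1.25 mM) stimulation; lower signal means less secretion.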
ELG1 repair inh – ELG1-dependent DNA repair inhibition; Potency, µM (top dose mostly 46.1 µM), for the others: at the top dose activity change, negative = inhibition, most hits filed as inhibitors; actives 2.3% (n = 330,000); HEK293T ELG1-luciferase reporter, luminescence, 16 h; DNA damage induced by 5-fluorouridine; AID 504467; also: potency is read from the fitted curve at half-maximal effect; nearly all actives have a fitted effect of over 55% in size
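Quantitative HTS, concentration-response format. 2,000 cells/well co-treated with 5-fluorouridine and compound, 16 hr in 5% CO2 at 37 °C; ONE-Glo luminescence read after 30 min.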
TDP1 cell noCPT – qHTS for Inhibitors of human tyrosyl-DNA phosphodiesterase 1 (TDP1): qHTS in cells in absence of CPT | actives 15% (n = 420,000) | DT40 Tdp1-/- hTDP1 cells, no CPT, ATP luminescence, 48 h | AID 686978, 2013 | Potency, µM (highest dose often 46.2 µM), inactives show at the highest dose activity change, negative = growth inhibition, actives largely listed as inhibitors; also: potency is read from the fitted curve at half-maximal effect; nearly all actives have a fitted effect of over 55% in size
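Compound effects on proliferation are scored in DT40 Tdp1-/-;hTDP1 cells in the absence of CPT. ATP levels (CellTiter-Glo luminescence) are recorded after a ≥48 hr, 37 °C incubation.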
HT1080 IDH1KD tx – HT-1080 IDH1 knockdown cell toxicity (counter line) | HT-1080 IDH1 knockdown viability, ATP luminescence, 48 h | Potency, µM (top dose mostly 46.1 µM), for inactives: top-dose activity, negative = toxicity, hits mostly cytotoxic | actives 2% (n = 360,000) | AID 686971;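 also: potency is read from the fitted curve at half-maximal effect; 0% = DMSO wells and -100% = cell-free medium wells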
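CellTiter-Glo luminescence after 48 h compound exposure at 37 degrees C of IDH1-knockdown HT-1080 cells in 5% FBS RPMI. %Activity scaled between DMSO wells and cell-free media wells, with curves fitted and assigned curve classes.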
TDP1 cell CPT – growth inhibition of DT40 Tdp1-/-;hTDP1 cells with camptothecin (screen for TDP1 inhibitors); chicken DT40 Tdp1-/-;hTDP1 cells + 20 nM CPT, ATP luminescence, 48 h; Potency, µM (doses to about 46.2 µM), for inactives: at the highest dose activity change, negative = growth inhibition, hits mostly inhibitors; actives 12% (n = 420,000); also: potency is read from the fitted curve at half-maximal effect; nearly all actives have a fitted effect of over 55% in size
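Cell growth measured by CellTiter-Glo luminescence after a minimum 48 h, 37 C compound exposure with 20 nM CPT in Tdp1-knockout DT40 cells stably expressing hTDP1, seeded 400/well; qHTS titration format.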
The depositor's hits bear a star; ? = inconclusive; / = no result given; [ ] = remark or other dose. Shown are actives, neighbours in structure and some others; about 19% of the full set was active somewhere. Unless noted, calls follow the shape of the dose curve; as a rule, active = well fitted curve in the direction sought with a large enough effect; inconclusive = small, poorly fitted or top-dose-only effect, or another doubt; inactive = no such curve, though single readings can be large; an effect the other way counts as inactive or inconclusive. Unless noted, % is scaled to controls: 0 for no effect and ±100 for the full control effect.

SMILES | HT1080NT lethal | IL1B secr inh | ELG1 repair inh | TDP1 cell noCPT | HT1080 IDH1KD tx | TDP1 cell CPT
COc1cc(OC)c(OC)cc1CNCc1ccc2c(c1)OCO2 | -7.9% | -11.0 | 4.2% | ? | -6.8% | -6.7%
COc1ccc(C2c3c(oc4cc(C)cc(C)c4c3=O)C(=O)N2Cc2ccco2)cc1OC (centres undefined) | / | / | / | 13.5% | / | -0.3%
CC12CCC3c4ccc(O)cc4CCC3C1CCC2=O (centres undefined) | -20.6% | 20.7 | 27.1% | -0.4% | -0.3% | 0.2%
Cc1ccc(C2CC(=O)c3cnc(N4CCN(c5ccccc5)CC4)nc3C2)cc1 (centres undefined) | 7.6% | 11.8 | -17.5% | 16.4µM* | 12.5% | ?
CCOc1ccc(N=C(C)C2=C(O)c3ccccc3C2=O)cc1 | 0.0% | ? | ? | ? | 14.7% | 22.1%
O=C1c2cccnc2C(=O)N1c1nc(-c2ccccc2)cs1 | / | / | / | -29.3% | / | -20.8%
CON(C)S(=O)(=O)NC(=O)C1=C(N2CCCC2)COC1=O | 0.1% | 4.2 | 1.6% | -1.2% | 4.0% | 1.3%
O=C(Nc1ccc(OC(F)F)cc1)Nc1cccc(C(F)(F)F)c1 | ? | -80.4* | -8.5% | 4.61µM* | ? | 3.66µM*
O=C1CC(c2ccccc2)Cc2[nH]c(=O)c(-c3nc(-c4ccc(F)cc4)cs3)cc21 (centres undefined) | / | / | / | 3.26µM* | / | 5.17µM*
O=C(NCCc1cccc(Cl)c1)c1ccc(OC2CCN(Cc3ccccn3)CC2)cc1 | ? | ? | ? | 16.4µM* | ? | 29.1µM*
Cc1ccc(Nc2c3c(nc4nncn24)CCC3)cc1 | / | / | / | -27.3% | / | -8.0%
CC(/C=C/c1ccccc1)=N\NC(=S)NC(C)C | -6.1% | -10.5 | ? | 10.3µM* | 0.2% | 10.3µM*
Cc1ccc2nc(C3CCCCC3)c(Cc3ccccc3)n2c1 | ? | -13.9 | / | 16.4µM* | ? | 14.6µM*
CN(C)CCCNS(=O)(=O)c1ccc(-n2nnc3ccccc32)c([N+](=O)[O-])c1 | ? | 33.8 | 8.5% | ? | -14.7% | ?
CN(CC(=O)Nc1cccc(F)c1)CC(=O)Nc1ccccc1-c1ccccc1 | -12.3% | -24.5 | -28.9% | ? | -12.1% | ?
O=C(CN(C(=O)c1csnn1)c1ccc2c(c1)OCCO2)NCc1ccccc1 | 7.2% | -15.5 | ? | -4.0% | 7.5% | -3.9%
Cc1cccc(C)c1NC(=O)CNC(=O)c1ccc(NS(=O)(=O)c2ccc3[nH]c(=O)[nH]c3c2)cc1 | -1.2% | -2.7 | -0.5% | -1.3% | 7.2% | -3.2%
CCOc1cc(/C=C2\C(=O)ON=C2c2ccccc2)cc(Br)c1O | ? | -104.4* | ? | ? | ? | ?
Nc1nc2ccccc2n1/N=C/c1ccc(-c2ccccc2)o1 | -13.9% | -29.1 | ? | 16.4µM* | -11.3% | ?
COc1ccc(CC(N)c2csc(Nc3ncccn3)n2)cc1 (centres undefined) | -29.7% | -29.0 | / | 6.51µM* | ? | 4.61µM*
COc1cc(SC)ccc1C(=O)OC(C)C(=O)Nc1ccc(NC(C)=O)cc1 (centres undefined) | -0.3% | 2.0 | -21.0% | ? | 1.2% | -6.9%
Cc1ccc(-n2c(SCC(=O)N3CCC(C)CC3)nc3c([nH]c4ccccc43)c2=O)cc1 | / | / | / | -23.2% | / | -24.4%
COc1ccc(NC(=O)c2cccc3c(-c4cccnc4)coc23)cc1 | ? | -2.7 | / | 20.6µM* | 1.8% | 11.6µM*
Cn1nnnc1SCC(=O)Nc1ccc(C(=O)N2CCN(Cc3ccccc3F)CC2)cc1 | 16.8% | -5.0 | -2.0% | 4.9% | 0.0% | -19.3%
Cc1ccc2nc(NC(=O)COC(=O)c3cccnc3)sc2c1 | -2.7% | 30.7 | ? | -20.7% | -0.3% | -30.0%
SMILES | HT1080NT lethal | IL1B secr inh | ELG1 repair inh | TDP1 cell noCPT | HT1080 IDH1KD tx | TDP1 cell CPT
O=C(NCCO)C(=O)NCC(c1ccc2c(c1)OCO2)N1CCOCC1 (centres undefined) | / | / | / | -3.4% | / | -3.1%
CCOC(=O)c1c(C)c(C(=O)Nc2ccc(N(C)C)cc2)c(C)n1CC | 8.91µM* | -3.4 | 0.4% | 4.61µM* | 7.08µM* | 7.31µM*
NS(=O)(=O)c1ccc(N=Nc2c(=O)[nH]n3c(=O)c4c([nH]c23)CCCC4)cc1 | 11.0% | 40.1 | -2.8% | -15.8% | -1.1% | -6.0%
CC(=O)c1ccc2c(c1)C1C=CCC1C(c1ccncc1)N2 (centres undefined) | -1.2% | 12.0 | ? | ? | -1.0% | -17.8%
CC(C)(C)c1ccc(/C=C/C(=O)Nc2ccc(S(N)(=O)=O)cc2)cc1 | / | / | / | 8.2µM* | / | 6.51µM*
O=[N+]([O-])c1ccc(-c2c(O)c3ccccc3c3nc4ccccc4nc23)cc1 | 13.2% | 14.6 | 23.1µM* | -12.9% | 13.4% | ?
O=C(NCCc1ccc(Cl)cc1)c1ccc(CS(=O)(=O)Cc2ccc(F)cc2)o1 | / | / | / | ? | / | -20.7%
Cc1cc(C)c(CSc2nnc(C)n3c2cc2occc23)c(C)c1 | / | / | / | 20.6µM* | / | 18.4µM*
O=C(/C=C/c1ccc(F)cc1)N1CCCc2ccccc21 | -10.6% | ? | ? | 18.4µM* | -0.2% | ?
O=C(CN1C(=O)NC2(CCCC2)C1=O)N1CCN(c2ccc(C(F)(F)F)cc2[N+](=O)[O-])CC1 | -5.7%[9.24 µM] | -8.3 | / | 8.2µM* | -1.0% | 13µM*
COc1ccccc1NC(=O)c1cc(-c2ccc(OC)c(OC)c2)nc2ccccc12 | 18.9% | -3.6 | -6.4% | 9.2µM* | 11.1% | 16.4µM*
Cc1cc(N2CCN(C)CC2)nc2ccc(NC(=S)NCCC(C)C)cc12 | ? | -6.0 | 11.7% | 14.6µM* | -16.9% | 23.1µM*
CCC1CO/C(=C(\C(Cl)=C(Cl)Cl)[N+](=O)[O-])N1 (centres undefined) | -1.9% | -61.3* | 7.5% | -1.6% | 0.0% | 2.9%
O=C(CCc1nc2sc3c(c2c(=O)[nH]1)CCCC3)Nc1cccc(Cl)c1 | -48.1% | -8.0 | -7.8% | 20.6µM* | -15.6% | ?
CC(O)CNc1nc2c(c(=O)n(C)c(=O)n2C)n1Cc1cccc(C(F)(F)F)c1 (centres undefined) | -2.1% | 12.8 | -29.0% | 25.9µM* | -7.6% | ?
CC(C)c1cc(C(=O)NCc2ccccc2)no1 | / | / | / | 12.0% | / | -5.4%
